# From the supplement of paper PMC8728848
# Many of the other results were omitted from the sample, so the strongest signals are more common in it than they were.
# B1: LTL (Lotus tetragonolobus), P19664 (protein)
# chain: VSFNYTEFKDDGSLILQGDAKIWTDGRLAMPTDPLVNNPKTTRSAGRALYATPVPIWDSATGNVASFVTSFNFLFVIRELKYTPTDGLVFFLAPVGTEIPSGSTGGFLGIFDGSNGFNQFVAVEFDSYHNIWDPKSLRSSHVGIDVNSIMSLKAVNWNRVSGSLEKATIIYDSQTNILSVVMTSQNGQITTIYGTIDLKTVLPEKVSVGFSATTGNPEREKHDIYSWSFTSTLKEPEEQA
# Key:
# Experiment in all cases: glycan array binding signal (z-score within array); higher = stronger binding
# Conditions in all cases: glycan notation: IUPAC condensed, linker removed
# GlcNAc(b1-3)Gal(b1-4)Glc = biological target: GlcNAc(b1-3)Gal(b1-4)Glc
# How it was run: (§1)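 The binding signal is a Z-score computed within each array and averaged over linkers. Arrays of the same protein sequence at different concentrations or buffers were also averaged together. Data originate from 3228 arrays in the Consortium for Functional Glycomics database, kept only where the protein sequence was available.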
# [1] = biological target: GlcNAc(b1-3)Gal(b1-4)GlcNAc(b1-3)Gal(b1-4)GlcNAc(b1-3)Gal(b1-4)GlcNAc(b1-2)[GlcNAc(b1-3)Gal(b1-4)GlcNAc(b1-3)Gal(b1-4)GlcNAc(b1-3)Gal(b1-4)GlcNAc(b1-6)]Man(a1-6)[GlcNAc(b1-3)Gal(b1-4)GlcNAc(b1-3)Gal(b1-4)GlcNAc(b1-3)Gal(b1-4)GlcNAc(b1-2)Man(a1-3)]Man(b1-4)GlcNAc(b1-4)[Fuc(a1-6)]GlcNAc
# How it was run: as §1
# [2] = biological target: GlcNAc(b1-3)Gal(b1-4)GlcNAc(b1-6)[Gal(b1-3)]GalNAc
# How it was run: as §1
# Kdn(a2-3)Gal(b1-3)GalNAc = biological target: Kdn(a2-3)Gal(b1-3)GalNAc
# How it was run: as §1
# Man(a1-3)[Man(a1-6)]Man = biological target: Man(a1-3)[Man(a1-6)]Man
# How it was run: as §1
# [3] = biological target: Man(a1-3)[Man(a1-6)]Man(a1-6)[Man(a1-3)]Man
# How it was run: as §1
# [4] = biological target: Neu5Ac(a2-3)Gal(b1-3)GalNAc(b1-3)Gal(b1-4)GlcNAc
# How it was run: as §1
# [5] = biological target: Neu5Ac(a2-3)Gal(b1-3)GlcNAc(b1-2)Man(a1-3)[Neu5Ac(a2-3)Gal(b1-3)GlcNAc(b1-2)Man(a1-6)]Man(b1-4)GlcNAc(b1-4)GlcNAc
# How it was run: as §1
# [6] = biological target: Neu5Ac(a2-3)Gal(b1-3)[Fuc(a1-4)]GlcNAc
# How it was run: as §1
# [7] = biological target: Neu5Ac(a2-3)Gal(b1-3)[Neu5Ac(a2-6)]GlcNAc(b1-3)[Fuc(a1-3)[Gal(b1-4)]GlcNAc(b1-6)]Gal(b1-4)Glc
# How it was run: as §1
# Neu5Ac(a2-3)Gal(b1-4)Glc = biological target: Neu5Ac(a2-3)Gal(b1-4)Glc
# How it was run: as §1
# [8] = biological target: Neu5Ac(a2-3)Gal(b1-4)GlcNAc(b1-2)Man
# How it was run: as §1
# [9] = biological target: Neu5Ac(a2-3)Gal(b1-4)GlcNAc(b1-3)Gal(b1-4)GlcNAc(b1-2)Man(a1-3)[Neu5Ac(a2-3)Gal(b1-4)GlcNAc(b1-3)Gal(b1-4)GlcNAc(b1-2)Man(a1-6)]Man(b1-4)GlcNAc(b1-4)GlcNAc
# How it was run: as §1
# [10] = biological target: Neu5Ac(a2-3)Gal(b1-4)GlcNAc(b1-3)Gal(b1-4)GlcNAc(b1-3)Gal(b1-4)GlcNAc
# How it was run: as §1
# [11] = biological target: Neu5Ac(a2-3)Gal(b1-4)GlcNAc(b1-3)Gal(b1-4)GlcNAc(b1-3)Gal(b1-4)GlcNAc(b1-2)Man(a1-3)[Neu5Ac(a2-3)Gal(b1-4)GlcNAc(b1-3)Gal(b1-4)GlcNAc(b1-3)Gal(b1-4)GlcNAc(b1-2)Man(a1-6)]GalNAc
# How it was run: as §1
# [12] = biological target: Neu5Ac(a2-3)Gal(b1-4)GlcNAc(b1-6)[Neu5Ac(a2-3)Gal(b1-3)]GalNAc
# How it was run: as §1
# [13] = biological target: Neu5Ac(a2-3)Gal(b1-4)[Fuc(a1-3)]GlcNAc
# How it was run: as §1
# [14] = biological target: Neu5Ac(a2-3)Gal6S(b1-4)[Fuc(a1-3)]GlcNAc
# How it was run: as §1
# Neu5Ac(a2-6)Gal = biological target: Neu5Ac(a2-6)Gal
# How it was run: as §1
# [15] = biological target: Neu5Ac(a2-6)Gal(b1-4)GlcNAc(b1-2)Man(a1-6)[Gal(b1-4)GlcNAc(b1-2)Man(a1-3)]Man(b1-4)GlcNAc(b1-4)GlcNAc
# How it was run: as §1
# [16] = biological target: Neu5Ac(a2-6)Gal(b1-4)GlcNAc(b1-2)[Neu5Ac(a2-6)Gal(b1-4)GlcNAc(b1-4)]Man(a1-3)[GlcNAc(b1-4)][Neu5Ac(a2-6)Gal(b1-4)GlcNAc(b1-2)[Neu5Ac(a2-6)Gal(b1-4)GlcNAc(b1-6)]Man(a1-6)]Man(b1-4)GlcNAc(b1-4)GlcNAc
# How it was run: as §1
# [17] = biological target: Neu5Ac(a2-6)Gal(b1-4)GlcNAc(b1-3)Gal(b1-4)GlcNAc(b1-2)Man(a1-3)[Neu5Ac(a2-6)Gal(b1-4)GlcNAc(b1-3)Gal(b1-4)GlcNAc(b1-2)Man(a1-6)]GalNAc
# How it was run: as §1
# [18] = biological target: Neu5Ac(a2-6)Gal(b1-4)GlcNAc(b1-3)Gal(b1-4)GlcNAc(b1-3)Gal(b1-4)GlcNAc
# How it was run: as §1
# [19] = biological target: Neu5Ac(a2-6)Gal(b1-4)GlcNAc(b1-3)Gal(b1-4)GlcNAc(b1-3)Gal(b1-4)GlcNAc(b1-2)Man(a1-3)[Neu5Ac(a2-6)Gal(b1-4)GlcNAc(b1-3)Gal(b1-4)GlcNAc(b1-3)Gal(b1-4)GlcNAc(b1-2)Man(a1-6)]GalNAc
# How it was run: as §1
# [20] = biological target: Neu5Ac(a2-6)Gal(b1-4)GlcNAc(b1-3)Gal(b1-4)GlcNAc(b1-3)[Neu5Ac(a2-6)Gal(b1-4)GlcNAc(b1-3)Gal(b1-4)GlcNAc(b1-6)]GalNAc
# How it was run: as §1
# [21] = biological target: Neu5Ac(a2-6)Gal(b1-4)GlcNAc(b1-3)Gal(b1-4)[Fuc(a1-3)]GlcNAc(b1-3)Gal(b1-4)[Fuc(a1-3)]GlcNAc
# How it was run: as §1
# [22] = biological target: Neu5Ac(a2-8)Neu5Ac(a2-8)Neu5Ac(a2-3)[Gal(b1-3)GalNAc(b1-4)]Gal(b1-4)Glc
# How it was run: as §1
# Neu5Ac(b1-6)GalNAc = biological target: Neu5Ac(b1-6)GalNAc
# How it was run: as §1
# [23] = biological target: Neu5Gc(a2-8)Neu5Gc(a2-3)Gal(b1-4)GlcNAc(b1-3)Gal(b1-4)GlcNAc
# How it was run: as §1
binder,measurement,setting,value
B1,glycan array binding signal (z-score),GlcNAc(b1-3)Gal(b1-4)Glc,-0.196
same,glycan array binding signal (z-score),[1],0.185
same,glycan array binding signal (z-score),[2],-0.142
same,glycan array binding signal (z-score),Kdn(a2-3)Gal(b1-3)GalNAc,0.043
same,glycan array binding signal (z-score),Man(a1-3)[Man(a1-6)]Man,-0.207
same,glycan array binding signal (z-score),[3],0.02
same,glycan array binding signal (z-score),[4],-0.26
same,glycan array binding signal (z-score),[5],-0.099
same,glycan array binding signal (z-score),[6],0.005
same,glycan array binding signal (z-score),[7],-0.123
same,glycan array binding signal (z-score),Neu5Ac(a2-3)Gal(b1-4)Glc,-0.023
same,glycan array binding signal (z-score),[8],0.022
same,glycan array binding signal (z-score),[9],2.77
same,glycan array binding signal (z-score),[10],-0.035
same,glycan array binding signal (z-score),[11],5.64
same,glycan array binding signal (z-score),[12],-0.237
same,glycan array binding signal (z-score),[13],-0.31
same,glycan array binding signal (z-score),[14],2.84
same,glycan array binding signal (z-score),Neu5Ac(a2-6)Gal,-0.162
same,glycan array binding signal (z-score),[15],-0.242
same,glycan array binding signal (z-score),[16],-0.15
same,glycan array binding signal (z-score),[17],1.11
same,glycan array binding signal (z-score),[18],-0.226
same,glycan array binding signal (z-score),[19],2.02
same,glycan array binding signal (z-score),[20],3.76
same,glycan array binding signal (z-score),[21],-0.039
same,glycan array binding signal (z-score),[22],0.131
same,glycan array binding signal (z-score),Neu5Ac(b1-6)GalNAc,-0.326
same,glycan array binding signal (z-score),[23],-0.15
